From PubChem BioAssay (NCATS)
“And” between values parts separate entries of the source, which are not always exact repeats. Equal entries are not always repeated. Records with an inconclusive call do not appear. A structure can be active in one record and inactive in another. The source made the active and inactive calls. Calls follow the shape of the dose curve; as a rule, active = well fitted curve in the direction sought with a large enough effect; inconclusive = small, poorly fitted or top-dose-only effect, or another doubt; inactive = no such curve, though single readings can be large; an effect the other way counts as inactive or inconclusive.

Target: Guanine nucleotide-binding protein G(i) subunit alpha-1 (Homo sapiens) (UniProt P63096)
Test: qHTS Assay for Inhibitors of RGS12 GoLoco Motif Activity (Green Fluorophore) (AID 879);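 also: 0% = labeled peptide with Gαi1 and full inhibition = labeled peptide alone without protein; negative values mean loss of peptide binding seen as reduced polarization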
Conditions: Galphai1/FITC-RGS12 GoLoco peptide, fluorescence polarization; series mostly up to 57.1 µM; activity, negative = inhibition: at the top concentration
How it was run: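 A drop in FITC polarization marked displacement of the FITC-tagged RGS12 GoLoco peptide (10 nM) from Gαi1 (50 nM). Compounds were incubated 10 min at room temperature in Tris pH 7.5 buffer containing 150 mM NaCl, 0.1 mM GDP and 0.05% NP40; unlabeled peptide titration served as control.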

Guanine nucleotide-binding protein G(i) subunit alpha-1 (Homo sapiens), sequence (P63096 whole entry, looked up): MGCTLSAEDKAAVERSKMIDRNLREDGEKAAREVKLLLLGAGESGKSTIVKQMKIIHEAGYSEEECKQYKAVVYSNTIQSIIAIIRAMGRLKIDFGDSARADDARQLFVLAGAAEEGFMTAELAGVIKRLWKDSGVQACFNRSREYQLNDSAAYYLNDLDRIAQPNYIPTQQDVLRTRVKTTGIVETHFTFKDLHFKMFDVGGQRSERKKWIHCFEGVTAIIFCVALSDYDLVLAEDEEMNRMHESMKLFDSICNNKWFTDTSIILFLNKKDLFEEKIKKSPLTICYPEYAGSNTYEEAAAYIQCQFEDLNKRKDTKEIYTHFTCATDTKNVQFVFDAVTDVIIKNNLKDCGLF

Structure (SMILES)	activity, negative = inhibition	outcome
O=C1NCC2(CCN(CCc3ccccc3)CC2)O1	-27.3% (inactive)	–
O=C(O)CCc1nc(-c2ccccc2)c(-c2ccccc2)o1	-17.5% (inactive)	–
Clc1ccc(Cn2c(CN3CCCC3)nc3ccccc32)cc1	-17.9% (inactive)	–
CCN1CCC[C@H]1CNC(=O)c1cc(S(N)(=O)=O)ccc1OC	-4.5% (inactive)	–
C[N+](C)(C)CCCCCC[N+](C)(C)C	–	inactive
CCN(CC)CCNC(=O)c1ccc(N)cc1	-15.1% (inactive)	–
COc1ccccc1N1CCN(CCCNc2cc(=O)n(C)c(=O)n2C)CC1	-1.18% (inactive)	–
CC(C)NCC(O)COc1cccc2[nH]ccc12 (stereo not given)	-28% (inactive)	–
CC1(C)CCC2=C(O1)c1ccccc1C(=O)C2=O	-13.6% (inactive)	–
CCN(CC)CCOC(=O)c1ccc(N)cc1	-18.6% (inactive)	–

Target: Cytochrome P450 3A4 (Homo sapiens) (UniProt P08684)
Test: qHTS Assay for Inhibitors and Substrates of Cytochrome P450 3A4 (AID 884); also: nearly all actives have a fitted effect of over 50% in size; also: potency is read from the fitted curve at half-maximal effect; as to activity change, negative = inhibition: % is scaled to controls: 0 for no effect and ±100 for the full control effect
Conditions: recombinant CYP3A4, Luciferin-PPXE luminescence; series mostly up to 57.1 µM; activity change, negative = inhibition: at the top concentration
How it was run: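 Luminescent readout of luciferin produced by CYP3A4 (20 nM) dealkylation of Luciferin-PPXE, 25 uM (its KM). NADPH-driven reaction ran 60 min at RT after 10 min compound preincubation; data scaled to 57 uM ketoconazole as 100% inhibition.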

Cytochrome P450 3A4 (Homo sapiens), sequence (P08684 whole entry, looked up): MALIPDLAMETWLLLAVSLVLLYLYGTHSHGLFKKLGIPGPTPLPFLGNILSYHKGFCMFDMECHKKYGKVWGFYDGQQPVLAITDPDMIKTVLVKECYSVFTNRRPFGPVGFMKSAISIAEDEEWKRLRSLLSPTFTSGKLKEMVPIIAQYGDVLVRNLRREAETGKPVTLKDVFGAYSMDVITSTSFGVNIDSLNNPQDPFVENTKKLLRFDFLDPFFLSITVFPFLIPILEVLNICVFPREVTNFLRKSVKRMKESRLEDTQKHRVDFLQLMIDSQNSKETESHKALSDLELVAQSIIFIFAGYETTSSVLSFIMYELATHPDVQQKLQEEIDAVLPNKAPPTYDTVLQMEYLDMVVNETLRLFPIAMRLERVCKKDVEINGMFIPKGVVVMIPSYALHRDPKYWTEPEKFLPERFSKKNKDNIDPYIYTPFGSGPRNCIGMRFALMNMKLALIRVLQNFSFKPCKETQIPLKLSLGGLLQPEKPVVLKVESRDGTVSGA

Structure (SMILES)	activity change, negative = inhibition	Potency
O=C1NCC2(CCN(CCc3ccccc3)CC2)O1	-6.25% (inactive)	–
c1cc(-c2sc(-c3ccncc3)c(-c3ccncc3)c2-c2ccncc2)ccn1	–	0.316 µM (active)
COc1cc(O)c2c(c1)C(=O)c1cc(C)cc(O)c1C2=O	-9.29% (inactive)	–
CCN1CCC[C@H]1CNC(=O)c1cc(S(N)(=O)=O)ccc1OC	-18.2% (inactive)	–
C[N+](C)(C)CCCCCC[N+](C)(C)C	-7.94% (inactive)	–
COc1ccc(-c2coc3cc(O)ccc3c2=O)cc1	-24.3% (inactive)	–
O=C1C(Cl)=C(NCCN2CCOCC2)C(=O)c2ncccc21	–	2.51 µM (active)
O=c1cc(-c2ccccc2)oc2cc(O)cc(O)c12	–	7.94 µM (active) and inactive and 2.51 µM (active)
COc1ccccc1N1CCN(CCCNc2cc(=O)n(C)c(=O)n2C)CC1	40.8% (inactive)	–
COc1ccc(-c2coc3cc(O)cc(O)c3c2=O)cc1	–	20 µM (active)
